# The OligoGym collection
# Target: ATP2B3
# Assay: pooled miR-30 sensor sort-seq; sequence = guide strand
# Settings: shRNA
# Note: reference of the scale not given here.
row,Sequence,sensor-assay potency score (higher = more potent)
1,AAAACAACTACAACCTTGCTAC,-0.0751
2,TTGCTGTTCAAGATGTTGGTGC,0.726
3,TTTGCTTTTAATATCTATTGGC,0.393
4,TTGTCGGTGGGAGACGACCGGG,-1.43
5,TTTTCTTGACAGAGTAAGCTAA,-0.151

# Target: ATP2C2
# Assay: as above
# Settings: shRNA
row,Sequence,sensor-assay potency score (higher = more potent)
1,TACGACATCACCAGGAACCAGT,-0.544
2,TAGAGGAACATGTGGTTCCTGA,-0.803
3,TTGTACATGGTGCAGTAGCGGA,-1.45
4,TTGTGCTTTGGGCTGGTCCTGA,-0.105
5,TAAGAGGAAAAACTGATCCGGT,-0.305
6,TCATCTTCACAGACACACCAGA,-0.317
7,TTCCTCTTCGTCCTTCTCCAGC,-1.04
8,TTTAATATCACTTAAGTCCATC,-0.736
9,TTCTGCTCTGAACTGAATGGAA,-0.474
10,TCATCTTAAACACTTCTCCGAA,-0.15
11,TTAAACACTTCTCCGAACTGAG,-0.019

# Target: ATP6V0A1
# Assay: as above
# Settings: shRNA
row,Sequence,sensor-assay potency score (higher = more potent)
1,TTATTGGTAGCAATGTTCCAAA,-1.08
2,TTATTCTGGAACTCAACCCAGT,0.03
3,TAAGCATCTACTATGTTCTGAA,0.161
4,TTTCTGAGTCACATCTATGTTG,-0.762
5,TTATAAGTAAACATCGGCCGTA,-0.196
6,TTTATTGGTAGCAATGTTCCAA,0.458
7,TATAAGTAAACATCGGCCGTAC,0.244
8,TCTCTTTCTCAACAAATCGAAG,-1.57
9,TTGGAGATCATCAATCCTGGTA,0.0241
10,TCTAAGTCAATCATGTCCCGGG,0.648
11,TTTCTTCACATCTTCTAACTTC,-0.0928
12,TTTCTGTCCAGAATACAACATT,-0.792
13,ATAACAGACATCTTCATCTTAA,-0.304
14,TTGGAAAACATTCACATCTGGA,0.211
15,TTAAACAGCAGCATCCAAGGTA,0.712
16,TTTCTCAACAAATCGAAGCTTT,0.0812
17,AATACAACATTGAATAACCAGA,-1.17
18,TTTTAATTCGGTCAGTTCCAGG,-1.24
19,TTCCGCACTTTGATGAACCAGA,-0.516
20,TGACACAACAATAAGCAGCCTC,-0.151
21,TTTATTCTGGAACTCAACCCAG,-0.592
22,TTGAATAACCAGACTCTGGGTA,0.472
23,TAAGTCACGAAACTGAACCTTT,-0.177
